Experimental data as given in PubChem BioAssay.
Activity calls are given as the source filed them. Unless noted, no rule for the calls is given here.

Legend:
[1] = test system: XIP peptide (Xip251-270) binding; test: small-molecule binders of XIP peptide, primary screen, biochemical, small-molecule microarray, fluorescence 635/667 nm, 0.1 µg/mL protein (AID 1182); settings: fluorescent protein binding, 635 nm, higher = more signal, called active from +8 up or from −8 down
XIP peptide (Xip251-270) = test: small-molecule binders of XIP peptide, primary screen, biochemical, small-molecule microarray, fluorescence 635/667 nm, 0.5 µg/mL protein (AID 1183); settings: small-molecule microarray binding, fluorescence 635 nm; higher = more signal
[2] = Plasmodium falciparum growth inhibition, primary screen, strain 3D7, DAPI fluorescence, 100 nL (AID 1184);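 also: parasites grown inside human red blood cells in medium with human serum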; settings: P. falciparum 3D7 growth, 3 d, higher = more signal
[3] = target: Homeobox protein Hox-A13 (Mus musculus) (UniProt Q62424); test: inhibitors of HoxA13-DNA binding, primary screen, biochemical, fluorescence polarization, labeled oligonucleotide (AID 1185); settings: 15 min, higher = more signal, called active from +8 up or from −8 down
[4] = inhibitors of hydroxyurea-induced Chk1 phosphorylation, primary screen, imaging, HeLa, phospho-Chk1 antibody, percent positive cells (AID 1186); settings: hydroxyurea-induced phospho-Chk1 immunofluorescence imaging, higher = more signal
[5] = inhibitors of hydroxyurea-induced Chk1 phosphorylation, primary screen, imaging, HeLa, phospho-Chk1 nuclear intensity (AID 1187); settings: hydroxyurea-induced phospho-Chk1 immunofluorescence imaging, higher = more signal

Chain of Homeobox protein Hox-A13 (Mus musculus) (Q62424 whole entry, looked up): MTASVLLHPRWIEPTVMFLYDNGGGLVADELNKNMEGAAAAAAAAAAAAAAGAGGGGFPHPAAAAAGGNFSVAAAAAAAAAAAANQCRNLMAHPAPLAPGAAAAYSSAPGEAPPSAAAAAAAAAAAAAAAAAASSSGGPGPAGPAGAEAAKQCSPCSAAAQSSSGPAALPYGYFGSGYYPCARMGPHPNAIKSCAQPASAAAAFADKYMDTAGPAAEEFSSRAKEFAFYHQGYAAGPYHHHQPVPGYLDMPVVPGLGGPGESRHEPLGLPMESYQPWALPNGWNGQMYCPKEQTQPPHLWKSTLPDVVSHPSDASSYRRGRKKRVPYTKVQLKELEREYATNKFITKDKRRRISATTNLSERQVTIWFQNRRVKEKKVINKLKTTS

What does the source list for `Cc1ccc(S[C@]2(C(=O)NCc3ccccc3)CC(=O)N(C3Cc4ccccc4C3)[C@@H]2c2ccc(CO)cc2I)cc1`?
composite z-score [1]: 1.77 (inactive); composite z-score (XIP peptide (Xip251-270)): 0.23; z-score [2]: 0.237; z-score [3]: -1.78 (inactive); z-score [4]: -0.424 (inactive); z-score [5]: -0.164 (inactive)

Which composite z-score [1] does the source give for `CCCCCCCCCCC(O)C1C=CC2C(=O)NC(=O)C2N1Nc1ccccn1` (configuration not stated) here?
Its composite z-score is -0.0785 (inactive).

What about the composite z-score (XIP peptide (Xip251-270)) of the same compound?
The composite z-score was -0.0706.

And the z-score [2]?
The z-score was 1.05.

And the z-score [3]?
Its z-score is -2.89 (inactive).

And the z-score [4]?
The z-score was 0.764 (inactive).

And the z-score [5]?
The z-score was 0.554 (inactive).

With `CCCCC(O)C1C=CC2C(=O)N(Cc3ccccc3)C(=O)C2N1n1cnnc1` (configuration not stated) as the compound, how does the composite z-score [1] read?
The composite z-score was 0.506 (inactive).

What about the composite z-score (XIP peptide (Xip251-270)) of the same compound?
Its composite z-score is 0.856.

What about the z-score [2] of the same compound?
Its z-score is -1.33.

And the z-score [3]?
Its z-score is -1.62 (inactive).

And the z-score [4]?
The z-score was 0.737 (inactive).

And the z-score [5]?
The z-score was 0.0163 (inactive).

For `COCC(=C=CC[C@@H](O)c1ccccc1OCCO)C[C@@H](O)COCc1ccccc1`, which composite z-score [1] is on record?
Its composite z-score is -0.581 (inactive).

And the composite z-score (XIP peptide (Xip251-270))?
The composite z-score was 0.262.

And the z-score [2]?
The z-score was -2.84.

What about the z-score [3] of the same compound?
The z-score was -4.38 (inactive).

What about the z-score [4] of the same compound?
The z-score was -1.14 (inactive).

What about the z-score [5] of the same compound?
The z-score was -0.978 (inactive).

With `C=CCOC(=O)[C@H]1[C@@H]2C(=O)O[C@@H](c3ccccc3)[C@@H](c3ccccc3)N2[C@@H](c2ccc(OCCOC(=O)[C@H]3C[C@H]4C(=O)N[C@@H](CCCCN(C)C)C(=O)N4[C@H]3c3ccc(O)cc3)cc2)[C@]12C(=O)Nc1ccccc12` as the compound, how does the composite z-score [1] read?
The composite z-score was 0.275 (inactive).

And the composite z-score (XIP peptide (Xip251-270))?
The composite z-score was 0.582.

And the z-score [2]?
The z-score was -0.216.

And the z-score [3]?
The z-score was 4.13 (inactive).

What about the z-score [4] of the same compound?
The z-score was -0.685 (inactive).

What about the z-score [5] of the same compound?
Its z-score is -0.308 (inactive).

Which composite z-score [1] does the source give for `O=C1O[C@H](c2ccccc2)[C@H](c2ccccc2)N2[C@H]1[C@@H](C(=O)NC[C@H](O)c1ccccc1)[C@]1(C(=O)Nc3ccccc31)[C@H]2c1ccccc1OCCO` here?
Its composite z-score is 2.18 (inactive).

And the composite z-score (XIP peptide (Xip251-270))?
Its composite z-score is 0.807.

What about the z-score [2] of the same compound?
Its z-score is -0.635.

What about the z-score [3] of the same compound?
Its z-score is -3.48 (inactive).

What about the z-score [4] of the same compound?
Its z-score is -0.517 (inactive).

And the z-score [5]?
Its z-score is -0.538 (inactive).

Which results are given for `O=C1O[C@@H](c2ccccc2)[C@@H](c2ccccc2)N2[C@@H](c3ccc(O)cc3)[C@]3(C(=O)Nc4ccc(C#CC5=CCCCC5)cc43)[C@@H](C(=O)Nc3nc4ccccc4s3)[C@H]12`?
composite z-score [1]: 0.433 (inactive); composite z-score (XIP peptide (Xip251-270)): 0.708; z-score [2]: -0.775; z-score [3]: 3.56 (inactive); z-score [4]: -0.315 (inactive); z-score [5]: -0.363 (inactive)

Which composite z-score [1] does the source give for `CCCc1cc2c(n1Cc1ccc(OC)cc1)C(C)C1CN(C(=O)c3ccccc3)C(C)(C(=O)OC)C21` (configuration not stated) here?
The composite z-score was -0.0607 (inactive).

What about the composite z-score (XIP peptide (Xip251-270)) of the same compound?
Its composite z-score is 0.174.

What about the z-score [2] of the same compound?
Its z-score is -1.42.

And the z-score [3]?
Its z-score is -3.45 (inactive).

What about the z-score [4] of the same compound?
Its z-score is 0.5 (inactive).

And the z-score [5]?
Its z-score is 0.396 (inactive).

With `CC(C)(C)OC(=O)CC[C@]1(C(=O)N2CCCCC2)N=C(c2ccc(OCCCO)cc2)O[C@H]1c1ccccc1CN=[N+]=[N-]` as the compound, how does the composite z-score [1] read?
Its composite z-score is 1.25 (inactive).

What about the composite z-score (XIP peptide (Xip251-270)) of the same compound?
The composite z-score was 0.855.

What about the z-score [2] of the same compound?
The z-score was -2.26.

And the z-score [3]?
Its z-score is -2.91 (inactive).

What about the z-score [4] of the same compound?
The z-score was -0.692 (inactive).

What about the z-score [5] of the same compound?
Its z-score is -0.917 (inactive).

Which composite z-score [1] does the source give for `CC(C)(C)OC(=O)CC[C@]1(C(=O)O)COC(c2ccc(OCCCO)cc2)=N1` here?
The composite z-score was 3.69 (inactive).

And the composite z-score (XIP peptide (Xip251-270))?
Its composite z-score is 0.532.

What about the z-score [2] of the same compound?
Its z-score is 1.22.

And the z-score [3]?
The z-score was -1.32 (inactive).

And the z-score [4]?
The z-score was -0.325 (inactive).

What about the z-score [5] of the same compound?
Its z-score is -0.122 (inactive).

For `C=CCOC(=O)[C@@H]1[C@H]2C(=O)O[C@H](c3ccccc3)[C@H](c3ccccc3)N2[C@H](c2ccc(OCCOC(=O)[C@H]3C[C@H]4C(=O)N[C@@H](Cc5ccccc5)C(=O)N4[C@H]3c3cccc(OCCO)c3)cc2)[C@@]12C(=O)Nc1ccc(I)cc12`, which composite z-score [1] is on record?
The composite z-score was 2.12 (inactive).

And the composite z-score (XIP peptide (Xip251-270))?
Its composite z-score is 0.813.

And the z-score [2]?
Its z-score is 0.143.

What about the z-score [3] of the same compound?
Its z-score is 6.79 (inactive).

What about the z-score [4] of the same compound?
Its z-score is -0.173 (inactive).

What about the z-score [5] of the same compound?
Its z-score is 0.0575 (inactive).

Which composite z-score [1] does the source give for `COC(=O)[C@@]1(Cc2ccccc2)[C@H]2c3cc(C(=O)N4CCCC4)n(CCO)c3C[C@H]2CN1C(=O)c1ccccc1` here?
Its composite z-score is 1.06 (inactive).

And the composite z-score (XIP peptide (Xip251-270))?
The composite z-score was 0.824.

And the z-score [2]?
The z-score was -1.29.

And the z-score [3]?
Its z-score is -0.89 (inactive).

What about the z-score [4] of the same compound?
Its z-score is -0.536 (inactive).

And the z-score [5]?
The z-score was -0.0989 (inactive).

For `C=CC[C@]1(C(=O)N2CCOCC2)N=C(c2ccc(OCCCO)cc2)O[C@H]1c1ccccc1CN=[N+]=[N-]`, which composite z-score [1] is on record?
Its composite z-score is 0.349 (inactive).

What about the composite z-score (XIP peptide (Xip251-270)) of the same compound?
The composite z-score was 0.836.

And the z-score [2]?
Its z-score is -2.33.

And the z-score [3]?
Its z-score is -4.04 (inactive).

What about the z-score [4] of the same compound?
Its z-score is -0.552 (inactive).

What about the z-score [5] of the same compound?
The z-score was -0.429 (inactive).

Which composite z-score [1] does the source give for `N#Cc1ccc(NN2C(C(O)c3ccccc3)C=CC3C(=O)N(c4ccccc4)C(=O)C32)cc1` (configuration not stated) here?
Its composite z-score is 0.283 (inactive).

What about the composite z-score (XIP peptide (Xip251-270)) of the same compound?
The composite z-score was 0.026.

What about the z-score [2] of the same compound?
The z-score was 0.635.

What about the z-score [3] of the same compound?
The z-score was -2.61 (inactive).

What about the z-score [4] of the same compound?
The z-score was 0.422 (inactive).

And the z-score [5]?
The z-score was 0.691 (inactive).

What does the source list for `CCCC[C@@H](O)C1=C(COc2ccccc2)Cn2c(=O)n(-c3ccccc3)c(=O)n2[C@H]1CO`?
composite z-score [1]: 1.52 (inactive); composite z-score (XIP peptide (Xip251-270)): 0.628; z-score [2]: -0.471; z-score [3]: -6.48 (inactive); z-score [4]: -0.532 (inactive); z-score [5]: 0.347 (inactive)

With `CC(C)c1ccc(NN2C(C(O)c3ccccn3)C=CC3C(=O)N(c4ccccc4)C(=O)C32)cc1` (configuration not stated) as the compound, how does the composite z-score [1] read?
Its composite z-score is 1.17 (inactive).

And the composite z-score (XIP peptide (Xip251-270))?
The composite z-score was 0.69.

And the z-score [2]?
The z-score was -0.723.

And the z-score [3]?
Its z-score is -4.86 (inactive).

What about the z-score [4] of the same compound?
Its z-score is 0.236 (inactive).

What about the z-score [5] of the same compound?
Its z-score is 0.375 (inactive).

For `C=CCNC(=O)[C@H]1[C@@H]2C(=O)O[C@@H](c3ccccc3)[C@@H](c3ccccc3)N2[C@@H](c2ccc(OCCO)cc2)[C@]12C(=O)N(C(=O)OCCOC)c1ccc(C#CC3=CCCCC3)cc12`, which composite z-score [1] is on record?
The composite z-score was 0.377 (inactive).

What about the composite z-score (XIP peptide (Xip251-270)) of the same compound?
The composite z-score was 0.799.

And the z-score [2]?
The z-score was -2.22.

And the z-score [3]?
Its z-score is 2.62 (inactive).

And the z-score [4]?
The z-score was -0.142 (inactive).

And the z-score [5]?
The z-score was -0.108 (inactive).
